# From the supplement of paper PMC8728848
# The entries come from a sample that favours the strongest signals as a whole.
# B1: BC2L-A (Burkholderia cenocepacia), Q1BKJ8_BURCA (protein)
# chain: ADSQTSSNRAGEFSIPPNTDFRAIFFANAAEQQHIKLFIGDSQEPAAYHKLTTRDGPREATLNSGNGKIRFEVSVNGKPSATDARLAPINGKKSDGSPFTVNFGIVVSEDGHDSDYNDGIVVLQWPIG
# How the values were obtained:
# Test in all cases: glycan array binding signal (z-score within array); higher = stronger binding
# Conditions in all cases: glycan notation: IUPAC condensed, linker removed
# Fuc(a1-2)Gal(b1-4)GlcNAc = biological target: Fuc(a1-2)Gal(b1-4)GlcNAc
# How it was run: (§1)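 Glycan array data were curated from 3228 arrays in the Consortium for Functional Glycomics database and kept only where the protein sequence was available. Glycan names were converted to IUPAC-condensed notation, and columns mapping to the same glycan were averaged. The binding signal is a within-array Z-score, averaged across arrays of the same protein sequence at different concentrations or buffers and across linkers. Negative Z-scores can be read as non-binding.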
# [1] = biological target: Fuc(a1-2)Gal(b1-4)GlcNAc(b1-3)Gal(b1-4)GlcNAc(b1-3)Gal(b1-4)GlcNAc
# How it was run: as §1
# Fuc(a1-2)Gal6S(b1-4)Glc = biological target: Fuc(a1-2)Gal6S(b1-4)Glc
# How it was run: as §1
# Fuc(a1-2)GlcNAc = biological target: Fuc(a1-2)GlcNAc
# How it was run: as §1
# [2] = biological target: Fuc(a1-2)[GalNAc(a1-3)]Gal(b1-4)GlcNAc(b1-2)Man(a1-3)[Fuc(a1-2)[GalNAc(a1-3)]Gal(b1-4)GlcNAc(b1-2)Man(a1-6)]Man(b1-4)GlcNAc(b1-4)GlcNAc
# How it was run: as §1
# [3] = biological target: Fuc(a1-2)[GalNAc(a1-3)]Gal(b1-4)GlcNAc(b1-3)Gal(b1-4)GlcNAc
# How it was run: as §1
# [4] = biological target: Fuc(a1-3)[Gal(b1-4)]GlcNAc
# How it was run: as §1
# [5] = biological target: Fuc(a1-3)[Gal(b1-4)]GlcNAc(b1-2)Man(a1-3)[Fuc(a1-3)[Gal(b1-4)]GlcNAc(b1-2)Man(a1-6)]Man(b1-4)GlcNAc(b1-4)[Fuc(a1-6)]GlcNAc
# How it was run: as §1
# [6] = biological target: Fuc(a1-3)[GalNAc(b1-4)]GlcNAc
# How it was run: as §1
# Gal(a1-3)Gal(b1-3)GlcNAc = biological target: Gal(a1-3)Gal(b1-3)GlcNAc
# How it was run: as §1
# Gal(b1-3)GlcNAc = biological target: Gal(b1-3)GlcNAc
# How it was run: as §1
# [7] = biological target: Gal(b1-3)GlcNAc(b1-3)Gal(b1-4)GlcNAc(b1-6)[Gal(b1-3)GlcNAc(b1-3)]Gal(b1-4)Glc
# How it was run: as §1
# [8] = biological target: Gal(b1-3)GlcNAc(b1-6)Gal(b1-4)GlcNAc
# How it was run: as §1
# [9] = biological target: Gal(b1-3)[Fuc(a1-4)]GlcNAc(b1-3)Gal(b1-4)[Fuc(a1-3)]GlcNAc
# How it was run: as §1
# [10] = biological target: Gal(b1-4)GlcNAc(b1-2)Man(a1-3)[Man(a1-6)]Man(b1-4)GlcNAc(b1-4)GlcNAc
# How it was run: as §1
# [11] = biological target: Gal(b1-4)GlcNAc(b1-2)Man(a1-6)Man(b1-4)GlcNAc(b1-4)GlcNAc
# How it was run: as §1
# [12] = biological target: Gal(b1-4)GlcNAc(b1-2)[Gal(b1-4)GlcNAc(b1-4)]Man(a1-3)[Gal(b1-4)GlcNAc(b1-2)Man(a1-6)]Man(b1-4)GlcNAc(b1-4)GlcNAc
# How it was run: as §1
# [13] = biological target: Gal(b1-4)GlcNAc(b1-2)[Gal(b1-4)GlcNAc(b1-4)]Man(a1-3)[GlcNAc(b1-4)][Gal(b1-4)GlcNAc(b1-2)[Gal(b1-4)GlcNAc(b1-6)]Man(a1-6)]Man(b1-4)GlcNAc(b1-4)GlcNAc
# How it was run: as §1
# Gal3S(b1-3)GlcNAc = biological target: Gal3S(b1-3)GlcNAc
# How it was run: as §1
# [14] = biological target: GlcNAc(a1-4)Gal(b1-4)GalNAc
# How it was run: as §1
# [15] = biological target: GlcNAc(b1-3)[GlcNAc(b1-6)]GlcNAc(b1-4)GlcNAc
# How it was run: as §1
# [16] = biological target: Man(a1-2)Man(a1-2)Man(a1-6)[Man(a1-3)]Man
# How it was run: as §1
# [17] = biological target: Man(a1-2)Man(a1-3)[Man(a1-2)Man(a1-6)]Man
# How it was run: as §1
# [18] = biological target: Man(a1-2)Man(a1-3)[Man(a1-2)Man(a1-6)]Man(a1-6)[Man(a1-2)Man(a1-2)Man(a1-3)]Man
# How it was run: as §1
# [19] = biological target: Man(a1-2)Man(a1-6)[Man(a1-3)]Man(a1-6)[Man(a1-2)Man(a1-2)Man(a1-3)]Man
# How it was run: as §1
# [20] = biological target: Man(a1-2)Man(a1-6)[Man(a1-3)]Man(a1-6)[Man(a1-2)Man(a1-2)Man(a1-3)]Man(b1-4)GlcNAc(b1-4)GlcNAc
# How it was run: as §1
# Man(a1-3)[Man(a1-6)]Man = biological target: Man(a1-3)[Man(a1-6)]Man
# How it was run: as §1
# [21] = biological target: Man(a1-3)[Man(a1-6)]Man(a1-6)[Man(a1-2)Man(a1-3)]Man(b1-4)GlcNAc(b1-4)GlcNAc
# How it was run: as §1
# [22] = biological target: Man(a1-3)[Man(a1-6)]Man(a1-6)[Man(a1-3)]Man(b1-4)GlcNAc(b1-4)GlcNAc
# How it was run: as §1
# [23] = biological target: Man(a1-3)[Man(a1-6)]Man(b1-4)GlcNAc(b1-4)GlcNAc
# How it was run: as §1
# [24] = biological target: Neu5Ac(a2-3)Gal(b1-3)GlcNAc(b1-3)Gal(b1-4)GlcNAc
# How it was run: as §1
# [25] = biological target: Neu5Ac(a2-3)Gal(b1-3)[Neu5Ac(a2-6)]GalNAc
# How it was run: as §1
# [26] = biological target: Neu5Ac(a2-3)Gal(b1-4)GlcNAc(b1-3)Gal
# How it was run: as §1
# [27] = biological target: Neu5Ac(a2-3)[GalNAc(b1-4)]Gal(b1-4)Glc
# How it was run: as §1
# [28] = biological target: Neu5Ac(a2-8)Neu5Ac(a2-8)Neu5Ac(a2-3)Gal(b1-4)Glc
# How it was run: as §1
# Neu5Gc(a2-6)GalNAc = biological target: Neu5Gc(a2-6)GalNAc
# How it was run: as §1
binder,measurement,setting,value
B1,glycan array binding signal (z-score),Fuc(a1-2)Gal(b1-4)GlcNAc,0.167
same,glycan array binding signal (z-score),[1],0.018
same,glycan array binding signal (z-score),Fuc(a1-2)Gal6S(b1-4)Glc,-0.176
same,glycan array binding signal (z-score),Fuc(a1-2)GlcNAc,-0.178
same,glycan array binding signal (z-score),[2],-0.165
same,glycan array binding signal (z-score),[3],-0.296
same,glycan array binding signal (z-score),[4],-0.285
same,glycan array binding signal (z-score),[5],-0.217
same,glycan array binding signal (z-score),[6],-0.263
same,glycan array binding signal (z-score),Gal(a1-3)Gal(b1-3)GlcNAc,-0.284
same,glycan array binding signal (z-score),Gal(b1-3)GlcNAc,-0.29
same,glycan array binding signal (z-score),[7],-0.22
same,glycan array binding signal (z-score),[8],-0.219
same,glycan array binding signal (z-score),[9],-0.086
same,glycan array binding signal (z-score),[10],2.13
same,glycan array binding signal (z-score),[11],-0.182
same,glycan array binding signal (z-score),[12],-0.144
same,glycan array binding signal (z-score),[13],-0.22
same,glycan array binding signal (z-score),Gal3S(b1-3)GlcNAc,0.002
same,glycan array binding signal (z-score),[14],-0.296
same,glycan array binding signal (z-score),[15],-0.249
same,glycan array binding signal (z-score),[16],4.07
same,glycan array binding signal (z-score),[17],2.25
same,glycan array binding signal (z-score),[18],4.82
same,glycan array binding signal (z-score),[19],4.09
same,glycan array binding signal (z-score),[20],5.06
same,glycan array binding signal (z-score),Man(a1-3)[Man(a1-6)]Man,5.28
same,glycan array binding signal (z-score),[21],5.49
same,glycan array binding signal (z-score),[22],4.38
same,glycan array binding signal (z-score),[23],4.23
same,glycan array binding signal (z-score),[24],-0.218
same,glycan array binding signal (z-score),[25],-0.083
same,glycan array binding signal (z-score),[26],-0.214
same,glycan array binding signal (z-score),[27],-0.295
same,glycan array binding signal (z-score),[28],-0.253
same,glycan array binding signal (z-score),Neu5Gc(a2-6)GalNAc,-0.29
